Test [1] in a line: cAMP Responsive Elements (CRE) small molecule antagonists, cell-based qHTS assay: qHTS cell viability counter screen (AID 2060913). Also: nearly all actives have a fitted effect of over 40% in size. The procedure, abridged: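 Steps: cells plated and held 18 hrs at 37 C/5% CO2; compounds and NKH477 (0.25 uM final) added; 3 hrs incubation; reporter substrate read; CellTiter-Glo added to measure cytotoxicity by luminescence.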
Test [2] can be described thus: cAMP Responsive Elements (CRE) small molecule agonists, cell-based qHTS assay: qHTS cell viability counter screen (AID 2060914). Also: nearly all actives have a fitted effect of over 50% in size. The method in brief: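 Cytotoxicity counter screen multiplexed with the CRE-bla reporter assay in HEK 293T cells: 3 h compound exposure at 37 °C, followed by CellTiter-Glo luminescence measured in the same wells.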

Inconclusive results are not listed. A call without a number means that no potency is given here. Activity calls are given as the source filed them. Calls follow the shape of the dose curve; as a rule, active = well fitted cell-killing curve with a large enough effect in the repeat runs; inconclusive = weak or mixed curves, or effect the other way; inactive = flat fitted curve, though single readings scatter.

As to `Oc1cc(O)c2c(c1)O[C@H](c1ccc(O)c(O)c1)[C@H](O)C2`, the Potency entry in test [1] and in test [2] was “inactive” each time.

As for `CC(=O)OC(C)OC(=O)C(C)c1ccc(-c2ccccc2)c(F)c1` (stereo unspecified), the Potency result in test [1] and in test [2] was “inactive” throughout.

On to `CCC(C(=O)OCCN(CC)CC)c1ccccc1` (stereo unspecified), for which the Potency result in test [1] and in test [2] was “inactive” in each case.

(Values after PubChem BioAssay (Tox21).)
